VLA-4 inh = inhibition in human VLA-4 binding assay, primary screen, VLA-4 allosteric modulator project, MLPCN library, flow cytometry, VLA-4 expressing cells. inhibition, % (about 7 µM as worked out from the volumes in the protocol). 330,000 compounds, 0.2% hits. ligand binding flow cytometry. AID 2557, 2010; in the data active = inhibition above about 50%
NRP1-CendR mod = modulators of CendR peptide binding to NRP-1, primary screen, biochemical, fluorescence polarization, uHTS; Neuropilin-1 (Homo sapiens), O14786; AID 602438, 2012; FAM-RPARPAR peptide binding to NRP-1; 360,000 compounds, 0.85% hits; inhibition, % at 25 µM;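 active = inhibition or corrected inhibition above about 18%, plus a signal ratio from 0.5 to 1.5, limit read from the data, passing the limit was not always enough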
MIN6 prolif-1 = inducers of MIN6 beta-cell proliferation, primary screen, ATP luminescence, uHTS; AID 2380, 2010; 330,000 compounds, 0.29% hits; proliferation, % at 10 µM; MIN6 cells proliferation, ATPlite luminescence, 48 h; cells starved in 0.2% serum; 100% = growth in 10% serum;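 active = compounds whose signal lies at least 3.5 SD above the mean of all wells on their plate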;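 note: 0% = DMSO-treated cells in low-serum medium and 100% = 10% serum control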
APOBEC3G inh = APOBEC3G DNA deaminase inhibitors, primary screen, biochemical, fluorescence, single-stranded DNA substrate, uHTS; recombinant A3G, ssDNA deamination FAM/TAMRA fluorescence; inhibition, % at 20 µM; 330,000 compounds, 0.28% hits; AID 493012, 2011;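 active = inhibition of at least 40% at 20 µM, with no more than 30% in the related APOBEC3A deaminase screen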;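 note: plate controls were DMSO wells with A3G for no effect and wells lacking A3G enzyme for full effect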
APOBEC3A inh = APOBEC3A ssDNA deaminase inhibitors, primary screen, selectivity assay for APOBEC3G inhibitor project, biochemical, FAM/TAMRA oligo cleavage fluorescence; DNA dC->dU-editing enzyme APOBEC-3A (Homo sapiens), P31941; recombinant A3A, FAM/TAMRA ssDNA deamination fluorescence; inhibition, % at 20 µM; 330,000 compounds, 0.41% hits; AID 493011, 2011;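 active = at least 40% inhibition at 20 µM here, with at most 30% in a related deaminase screen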;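 note: plate controls were A3A with DMSO for no effect and wells lacking A3A enzyme for full effect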
MIN6 prolif-2 = inducers of beta-cell proliferation in MIN6, confirmation, MIN6 cells, mouse; proliferation increase, % at 50 µM; 920 tested, under 10 active; ATPlite luminescence, 48 h; cells kept in 0.2% serum; scaled between 0.2% and 10% serum; shares compounds with MIN6 prolif-1; AID 463095, 2010;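 active = proliferation increase above 40% at any of the four tested concentrations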
* marks the source's active call; other numbers are inactive results; / = no result given. Shown are actives, neighbours in structure and some others; about 1.8% of the full set was active somewhere.

SMILES	VLA-4 inh	NRP1-CendR mod	MIN6 prolif-1	APOBEC3G inh	APOBEC3A inh	MIN6 prolif-2
Nc1nc(CSc2nc3ccccc3s2)nc(N2CCCCC2)n1	-22	5	9.0*	-3	2	2
O=C(Nc1cccc2cccnc12)c1ccc(Cl)cc1	0	0	5.9*	-1	-3	-5
CCc1nnc(NC(=O)COc2ccccc2[N+](=O)[O-])s1	16	-8	4.6*	-9	-4	-1
CC(NC(=O)CCc1ccccc1)c1ccc2c(c1)OCO2 (centres undefined)	22	8	-1	-1	-4	/
Cc1sc2ncnc(NCC(O)c3ccc([N+](=O)[O-])cc3)c2c1C (centres undefined)	8	4	-4	-9	-3	/
COc1cccc(-n2nc(C(C)=O)c(C#N)c2-c2ccco2)c1	1	14	9.4*	-2	4	2
CC1CCC(NC(=S)NCCN(C)C)CC1 (centres undefined)	-6	5	-3	-7	-1	/
COc1ccc(-c2cnnn2-c2ccc(N)cc2)cc1OC	12	4	7.6*	-5	-1	5
CCC(=O)N1CCc2cc(S(=O)(=O)CCC(=O)Nc3cccc(F)c3)ccc21	-14	6	8.9*	3	2	-5
CN1CCN(CC(O)COC(c2ccccc2)c2ccccc2)CC1 (centres undefined)	-4	-1	8.2*	3	2	-2
O=C(CN1C(=O)NC2(CCCC2)C1=O)N1CCN(c2ccccc2Cl)CC1	9	5	-2	-3	2	/
CCOc1ccc2ncc(S(=O)(=O)c3ccccc3)c(N3CCC4(CC3)OCCO4)c2c1	5	/	0.0*	-3	1	-6
CC1CCCCN1C(=S)NC(=O)c1cc(Br)ccc1Cl (centres undefined)	17	15	-3	-10	-7	/
CCc1ccccc1OCC(=O)N1CCN(c2ncccn2)CC1	/	14	0	-2	1	/
O=C(NCc1ccc(F)cc1)c1ccncc1	1	5	-1	-3	2	/
COc1ccc(OC)c(Cc2nnc(CCC(=O)N3CCCCC3c3nccs3)o2)c1 (centres undefined)	4	0	0	-7	-1	/
COc1ccc(CC(=O)N2CCN(c3ccc(C4=NNC(=O)CC4C)cc3)CC2)cc1 (centres undefined)	36	-1	4.6*	4	2	-1
COCCNC(=O)/C(C#N)=C/c1cc(C)n(C2CCCCC2)c1C	11	1	-3	-7	-6	/
Cc1c(Cl)c([N+](=O)[O-])nn1CC(=O)N1CCN(C23CC4CC(CC(C4)C2)C3)CC1	-11	13	-2	-3	6	/
CC1Oc2ccccc2N(CC(=O)N(Cc2ccccc2)Cc2ccccn2)C1=O (centres undefined)	9	8	10*	-7	0	-1
O=C(/C=C/c1ccco1)NCc1ccccn1	-5	0	9.4*	-7	-3	2
O=C(Nc1cccc(C(F)(F)F)c1)C1CCN(S(=O)(=O)c2ccc(N3CCCC3=O)cc2)CC1	4	4	-7	-1	0	/
COc1cccc(C(=O)Nc2ccc3c(c2)C(=O)NC3=O)c1	10	-1	9.1*	-1	1	0
CC1CCC(=NNC(=O)c2ccccc2-n2cccc2)CC1 (centres undefined)	3	3	1	-9	-4	/
COc1cccc(C(C(=O)NC(C)(C)C)N(C(=O)CCC(=O)Nc2cc(C)on2)C(C)(C)C)c1OC (centres undefined)	-5	0	5.2*	0	0	-1
SMILES	VLA-4 inh	NRP1-CendR mod	MIN6 prolif-1	APOBEC3G inh	APOBEC3A inh	MIN6 prolif-2
Cc1nc(N2CCN(c3ccccc3O)CC2)c2c(-c3ccccc3)csc2n1	-4	-9	-4	-3	9	/
O=C(NCc1ccccc1CN1CCCCC1)c1ccc(Cl)cc1N1CCCC1=O	-2	-7	6	48	32	/
Cc1ccc(C(=O)NCCCNC(=O)c2ccccc2C)cn1	-4	2	1	-6	3	/
COc1ccc(OC(=O)COc2cc(C)ccc2C)cc1	1	12	6.1*	-4	-5	-1
C=C1CCN([C@H](C(=O)OCc2cccc(C)c2)C(C)C)S(=O)(=O)c2ccccc21	-6	12	-7	-16	-3	/
COCc1cc(CN(C)C(=O)c2oc3c(F)cccc3c2C)[nH]n1	4	0	-1	-3	-5	/
COc1ccccc1CCC(=O)Nc1ncc(C)s1	4	5	2	-4	-2	/
COc1ncnc(-c2ccccc2)c1-c1ccccc1	14	-1	7.8*	0	3	1
COc1ccc(C(CC(=O)N2CCCC2)c2c(OC)cc(OC)c3ccc(=O)oc23)cc1 (centres undefined)	-11	15	5	-3	7	/
CCc1ccc2nc3nc(C)cc(C)c3c(N)c2c1	-10	-20	-4	5	9	/
Cc1ccc(C(c2sc3ncnn3c2O)N2CCC(C)CC2)cc1 (centres undefined)	-4	-4	12*	-10	-1	-2
CCCN1Cc2cccc(C(=O)Nc3ccc4c(c3)OCO4)c2C1=O	-8	7	11*	2	2	0
O=C(Nc1ccc2nsnc2c1)N1CCCCC1	1	8	1	3	2	/
CCCCCCn1cc(CN2CC(N3CCCCC3)CS2(=O)=O)nn1 (centres undefined)	/	-11	/	/	/	/
Cc1ccc(-n2c(C)c([N+](=O)[O-])c3ccc(O)cc32)cc1	11	/	7.7*	-1	1	-6
CCCn1c(=N)c(S(=O)(=O)c2ccc(F)cc2)cc2c(=O)n3ccccc3nc21	10	-13	17*	-7	-6	-6
CCOC(=O)c1ccc(NC(=O)CC2SC3=NCCN3C2=O)cc1 (centres undefined)	0	-1	5.8*	1	3	-1
CCN1CCN(c2ccc(S(=O)(=O)N3CCOCC3)cc2NC(=O)c2ccc(C)c(C)c2)CC1	3	0	-2	-6	24	/
Cc1ccc(-n2nnnc2CNC(=O)C2CC(=O)N(c3ccc(F)cc3)C2)cc1C (centres undefined)	2	6	12*	-10	-1	1
O=C(NCCC1CCCCN1S(=O)(=O)c1ccccc1)C(=O)NC1CC1 (centres undefined)	3	1	12*	-6	-5	-1

Screens (PubChem)
